# Source: PubChem (several laboratories)
# COUP-TFII inh: inhibitors of human COUP-TFII (NR2F2); 370,000 tested, 0.7% active; HEK293T NGFI-A luciferase reporter, luminescence; AID 686940; inhibition, % at 8.6 µM;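 active means inhibition above a per-plate cutoff, mean inhibition of test wells between control levels plus 3 SD, cut at about 38% in these data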;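 further: cells cotransfected with COUP-TFII expression vector driving the NGFI-A reporter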
# SRC1 inh: inhibits human SRC1 coactivator; 360,000 tested, 0.12% active; inhibition, % at 3.6 µM; HEK293 GAL4-SRC1 luciferase reporter, luminescence; Q15788;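 active means inhibition above the campaign mean plus 3 SD, with each screening campaign given its own cutoff, cut at about 60% in these data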
# Target sequence (Q15788 whole entry, looked up, the tested form may be a part): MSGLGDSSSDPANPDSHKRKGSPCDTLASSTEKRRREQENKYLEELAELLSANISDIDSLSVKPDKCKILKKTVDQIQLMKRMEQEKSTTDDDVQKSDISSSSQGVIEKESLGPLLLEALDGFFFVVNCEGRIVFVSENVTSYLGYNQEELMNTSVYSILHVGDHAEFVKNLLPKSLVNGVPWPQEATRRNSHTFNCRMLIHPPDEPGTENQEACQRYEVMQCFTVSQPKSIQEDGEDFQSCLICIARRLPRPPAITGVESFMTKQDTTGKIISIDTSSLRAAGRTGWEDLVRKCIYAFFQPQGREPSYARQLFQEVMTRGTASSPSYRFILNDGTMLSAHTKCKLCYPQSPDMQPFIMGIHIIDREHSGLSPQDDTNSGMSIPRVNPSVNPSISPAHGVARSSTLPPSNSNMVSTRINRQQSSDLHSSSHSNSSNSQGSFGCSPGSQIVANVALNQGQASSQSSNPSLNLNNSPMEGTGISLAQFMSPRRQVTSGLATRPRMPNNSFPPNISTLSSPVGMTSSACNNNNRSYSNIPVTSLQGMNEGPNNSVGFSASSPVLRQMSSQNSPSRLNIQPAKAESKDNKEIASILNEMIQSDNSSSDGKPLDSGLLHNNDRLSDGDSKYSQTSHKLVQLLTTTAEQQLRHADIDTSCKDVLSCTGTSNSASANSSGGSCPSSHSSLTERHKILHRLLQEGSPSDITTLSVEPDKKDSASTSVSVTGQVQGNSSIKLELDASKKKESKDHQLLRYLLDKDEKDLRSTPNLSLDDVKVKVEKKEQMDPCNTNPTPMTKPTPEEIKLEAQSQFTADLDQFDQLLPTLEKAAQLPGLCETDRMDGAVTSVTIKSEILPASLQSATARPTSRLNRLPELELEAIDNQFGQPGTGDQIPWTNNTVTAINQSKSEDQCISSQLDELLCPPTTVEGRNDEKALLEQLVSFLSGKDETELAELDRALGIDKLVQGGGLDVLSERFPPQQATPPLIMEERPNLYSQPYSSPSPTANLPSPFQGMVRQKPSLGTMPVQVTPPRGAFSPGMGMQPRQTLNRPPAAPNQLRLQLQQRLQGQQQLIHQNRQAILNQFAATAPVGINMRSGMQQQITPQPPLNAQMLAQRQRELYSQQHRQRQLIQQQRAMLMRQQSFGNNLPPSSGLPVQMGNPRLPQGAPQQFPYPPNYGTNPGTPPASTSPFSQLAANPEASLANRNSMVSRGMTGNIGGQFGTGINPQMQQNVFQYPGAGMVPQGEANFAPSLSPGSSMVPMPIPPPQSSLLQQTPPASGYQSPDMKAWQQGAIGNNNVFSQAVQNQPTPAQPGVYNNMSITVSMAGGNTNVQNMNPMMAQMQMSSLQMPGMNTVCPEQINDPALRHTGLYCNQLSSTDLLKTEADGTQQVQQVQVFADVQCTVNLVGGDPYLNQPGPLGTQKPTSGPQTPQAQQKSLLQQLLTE
# LRH-1 inv ag: NR5A2 inverse agonism in reporter assay. HEK293T StAR-luciferase reporter, LRH-1 transfected, 24 h. inhibition, % at 3.6 µM. 360,000 tested, 0.13% active. AID 602396. O00482;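 active means inhibition above the mean inhibition of all tested compounds plus 3 SD, cut at about 73% in these data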
# NCOA2 inhibitor: inhibits human steroid receptor coactivator 2. 370,000 tested, 0.17% active. AID 651957. HEK293 GAL4-SRC2 luciferase reporter, luminescence. inhibition, % at 9 µM;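 active means inhibition above the mean inhibition of all tested compounds plus 3 SD, set per campaign, cut at about 52% in these data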
# Gli-Sufu antag: blocks Gli-Sufu signaling in a luciferase reporter. Sufu-KO-LIGHT fibroblasts, Gli luciferase reporter luminescence. inhibition, % at 5 µM. 340,000 tested, 0.74% active;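 active means inhibition above about 55%, limit read from the data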
# NCOA3 inh: inhibits human SRC3 coactivator | Q9Y6Q9 | HEK293 GAL4-SRC3 luciferase reporter, luminescence | inhibition, % at 3.6 µM | 360,000 tested, 0.17% active | AID 588352;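 active means inhibition above a per-campaign cutoff, the mean of all compounds plus 3 SD, cut at about 60% in these data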;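 further: higher means less SRC3-driven luciferase light from the GAL4 reporter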
# Gli antag conf: confirmation of Gli-SUFU pathway antagonists | AID 602428 | Sufu-KO-LIGHT cells, Gli luciferase reporter, luminescence | inhibition, % at 5 µM | shares compounds with Gli-Sufu antag | 2,500 tested, 40% active;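 active means mean inhibition at 5 µM reaching about 45%, limit read from the data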
# Gli cytotox: cytotoxic in Gli-SUFU antagonist counter-screen; shares compounds with Gli-Sufu antag; Sufu-KO-LIGHT cells cytotoxicity, ATP luminescence; cytotoxicity, % at 5 µM; 2,500 tested, 32% active; AID 651994;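 active means mean cytotoxicity at 5 µM above about 25%, limit read from the data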;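 further: cells exposed to compound overnight for roughly 16 to 18 hours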
# Wnt3a counter: Wnt3a reporter inhibition counter-screen; inhibition, % at 6.25 µM; AID 651995; Wnt-LIGHT cells, Wnt3a-driven luciferase reporter, luminescence; shares compounds with Gli-Sufu antag; 2,500 tested, 20% active;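 active means mean inhibition above about 25%, limit read from the data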
# Gal4-VP16 ctr: counter-screen for COUP-TFII antagonists: inhibitors of VP16; shares compounds with COUP-TFII inh; HEK293 Gal4-VP16 luciferase reporter, luminescence; inhibition, % at 8.5 µM; 2,500 tested, 25% active; AID 687007; in the data active means inhibition above about 13%
# COUP-TFII conf: COUP-TFII (NR2F2) inhibition, confirmation assay | shares compounds with COUP-TFII inh | HEK293 NGFI-A luciferase reporter, luminescence | inhibition, % at 8.5 µM | 2,500 tested, 45% active;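 active means mean inhibition over three repeats above a set limit taken from the earlier primary screen, cut at about 38% in these data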
# Numbers stand for hits; . = inactive; / = no result given. The list is not random: actives were taken first. Their share in the collection is about 1.2%.
SMILES,COUP-TFII inh,SRC1 inh,LRH-1 inv ag,NCOA2 inhibitor,Gli-Sufu antag,NCOA3 inh,Gli antag conf,Gli cytotox,Wnt3a counter,Gal4-VP16 ctr,COUP-TFII conf
Cc1ccc(NC(=O)/C=C/c2ccco2)cc1S(=O)(=O)N1CCCCCC1,50,.,.,.,77,.,88,.,.,.,.
CC(C)C[C@H](NC(=O)N1CCOCC1)C(=O)N1CCC[C@H]1C(=O)NCc1ccccc1,.,/,/,.,/,/,/,/,/,/,/
CCC(=O)c1ccc(OCC(O)Cn2c(C)nc3ccccc32)cc1 (stereo not drawn),59.0,.,.,.,.,.,51.9,.,.,.,.
Cc1cc(C(=O)CSc2nc(N)cc(=O)[nH]2)c(C)n1-c1ccc(OC(F)F)cc1,53,.,.,.,68,.,65,38,.,.,54
Cc1nn(C)c(C)c1CN(C)S(=O)(=O)c1ccc2ccccc2c1,61,.,.,.,75,.,78,28,37,.,66
Cc1ccc(NC(=O)COc2ccccc2C(N)=O)cc1S(=O)(=O)N1CCCCCC1,60,.,.,.,.,.,48,28,.,.,46
COc1ccc2nc(NC(=O)c3ccccc3C(=O)O)sc2c1,.,.,.,.,.,.,/,/,/,/,/
COc1ccc(-n2c(-c3ccc(Cl)cc3)c[n+]3c2CCc2ccccc2-3)cc1,50.6,.,.,.,84.6,.,86.5,28.2,.,18.4,44.1
O=C(CCCN1C(=O)/C(=C/c2ccccc2Cl)SC1=S)Nc1ccccn1,40,.,.,69,.,.,/,/,/,.,.
O=C(Nc1cccc(S(=O)(=O)N2CCOCC2)c1)c1cccc(S(=O)(=O)N2CCCC2)c1,.,.,.,.,.,.,/,/,/,/,/
CCc1nc(C)cn1S(=O)(=O)c1cc(C)c(OC)c(C)c1C,49,.,.,.,60,.,52,30,55,.,40
COc1ccc(N2CC(C)Cn3c2nc2c3c(=O)n(Cc3ccccc3)c(=O)n2C)c(OC)c1 (stereo not drawn),.,.,.,.,.,.,/,/,/,/,/
CC(C)c1ccc(-c2nc3ccccc3s2)cc1,89,82,82,80,64,87,82,73,106,68,98
CN(C(=O)[C@@H](Cc1ccccc1)NC(=O)[C@H]1O[C@@H](n2cnc3c(=O)[nH]c(N)nc32)[C@H](O)[C@@H]1O)C1CCCCC1,.,/,/,.,/,/,/,/,/,/,/
Cc1c(Cl)cccc1NC(=O)CN1CCN(CCO)CC1,.,.,.,.,.,.,/,/,/,/,/
COc1cc(NS(=O)(=O)c2ccc(C)cc2C)cc(OC)c1OC,45.0,.,.,.,.,.,50.4,.,.,.,40.4
C=CCN=c1scc(-c2ccc(F)cc2)n1/N=C/c1ccccn1,.,.,.,.,.,.,/,/,/,/,/
O=C(C1CC1)N1CCC(Oc2cccc(C(=O)N3CCCCC3CCO)c2)CC1 (stereo not drawn),.,.,.,.,.,.,/,/,/,/,/
Cc1ccc2c(c1)nnn2C1CCN(S(=O)(=O)c2ccc(C(=O)N3C(C)CCCC3C)cc2)CC1 (stereo not drawn),42.3,.,.,.,67.0,.,69.5,29.6,.,.,55.2
COc1ccc(S(=O)(=O)NCc2cccnc2)cc1Br,47.5,.,.,.,59.0,.,.,.,.,.,39.2
Cc1nc2ccccc2n1Cc1ccc(Br)cc1,58,.,.,.,62,.,59,28,.,.,50
COc1ccc(-c2nsc3c(N4CCCCC4C)ncnc23)cc1 (stereo not drawn),97,89,86,82,81,89,91,47,105,88,104
Cc1ccc(S(=O)(=O)NCc2ccncc2)cc1C,60.1,.,.,.,74.3,.,73.4,26.1,36.1,14.8,57.0
Cc1ccccc1Cn1c(C)nc2ccccc21,47.5,.,.,.,68.8,.,56.1,36.5,29.9,.,46.1
Cc1cc(N)n(Cc2ccc(Cl)cc2)n1,.,.,.,.,.,.,/,/,/,/,/
SMILES,COUP-TFII inh,SRC1 inh,LRH-1 inv ag,NCOA2 inhibitor,Gli-Sufu antag,NCOA3 inh,Gli antag conf,Gli cytotox,Wnt3a counter,Gal4-VP16 ctr,COUP-TFII conf
CCCCc1c(-c2ccccc2OC)ncn1Cc1ccccc1C,.,/,/,.,/,/,/,/,/,/,/
COc1ccc(CNc2ncnc3sccc23)cc1,49,.,.,.,61,.,48,37,.,.,39
COCC(C)n1c(C)cc(C(=O)COC(=O)c2cc(=O)[nH]c3ccccc23)c1C (stereo not drawn),62,.,.,.,.,.,69,26,81,.,58
O=C(COc1ccc2ccccc2c1)NNC(=O)c1ccccc1,.,.,.,.,.,.,.,.,.,/,/
Cc1nn(-c2ccccc2)c2sc(C(=O)NCCc3ccc(Cl)cc3)cc12,.,/,/,.,/,/,/,/,/,/,/
COc1ccc(CN2CCC(CNC(=O)NC3CCC(C)CC3)CC2)cc1 (stereo not drawn),.,/,/,.,/,/,/,/,/,/,/
O=C(CSc1nnc(-c2ccccc2)n1-c1ccccc1)Nc1ccc(Oc2ccccc2)cc1,.,/,/,.,/,/,/,/,/,/,/
O=C(/C=C/c1ccc(S(=O)(=O)N2CCOCC2)cc1)NCc1ccccc1F,.,.,.,.,.,.,.,.,.,/,/
CCn1c2ccccc2c2cc(NC(=O)COC(=O)c3cc(F)ccc3F)ccc21,.,/,/,.,/,/,/,/,/,/,/
Cc1ccc(Cn2cc(CN3[C@H](CC(C)C)COc4cc(Br)ccc4S3(=O)=O)nn2)cc1,.,/,/,.,/,/,/,/,/,/,/
Cc1nc(NCCc2ccc(S(N)(=O)=O)cc2)c2c(C)c(C)sc2n1,48,.,.,.,63,.,59,39,.,.,.
Cc1cccc(NC(=O)c2ccc(Cl)c(S(=O)(=O)N3CCc4ccccc43)c2)n1,.,.,.,.,.,.,/,/,/,/,/
COc1ccc(-c2cnnc(N/N=C/c3ccc(OC)c(OC)c3)n2)cc1,.,.,.,.,.,.,.,.,.,/,/
O=c1cc(CSc2nnc(Nc3ccccc3)s2)nc2sccn12,.,.,.,.,.,.,.,.,.,/,/
Cc1cc(C)nc(/N=C(\N)Nc2ccc(CC(=O)OC(C)C)cc2)n1,50.8,.,.,.,64.6,.,48.1,37.9,.,.,.
CCCCCCCC/C=C\CCCCCCCC(=O)NCCO,.,.,.,.,.,.,/,/,/,/,/
NC(COCc1ccccc1)c1csc(Nc2ncccn2)n1 (stereo not drawn),.,.,.,.,/,.,/,/,/,/,/
